Experimental data published in PubChem BioAssay (NCATS).
Values without a mark were called inactive. The source made the active and inactive calls. The call rests on the fitted dose curve; in most records, active means well fitted activation curve with a large enough effect; inconclusive means small, poorly fitted or top-dose-only effect; inactive means flat fitted curve, though single readings scatter.

experiment: Confirmation and Secondary Assay for Modulators of Hemoglobin Beta Chain Splicing at IVS2 705 locus (AID 930); settings: HeLa EGFP-705 splicing reporter, GFP fluorescence, 48 h; series mostly up to 46.1 µM; activation: at the top concentration; further: % of control where 0% means no effect
Source text: NIH Chemical Genomics Center [NCGC] NIH Molecular Libraries Screening Centers Network [MLSCN] MLSCN Grant: 1 X01 MH080684-01 PI Name: Dr. Ryszard Kole NCGC Assay Overview: Modulation of Alternative Splicing as Therapy Abnormal splicing is associated with a number of diseases, including cancer and genetic diseases such as cystic fibrosis, muscular dystrophy and beta-thalassemia. Alteration of disease associated splicing patterns provides a promising target for treatment. […] Mutations in the second intron of the b-globin gene at positions 654 or 705 are clinically relevant and cause mis-splicing which results in an out of frame gene product. […] EGFP-705 HeLa Cells as screen system. HeLa cell lines were stably transfected with a construct in which the EGFP (enhanced green fluorescent protein) cDNA was interrupted by the second intron of the beta-globin gene (IVS2-705). The ISV2 intron contains mutations which cause mis-splicing of EGFP and premature termination of EGFP which results in a nonfluorescent protein product. […] Expression of the transgene was driven by the CMV promoter. We concluded that a low molecular weight compound, which restored correct splicing of intron 2 would also generate functional EGFP protein, resulting in a fluorescent signal. Thus, the HeLa cells that express the EGFP-705 construct can be used for validation of splice site specificity of compounds identified in primary screening of the ISV2 654 construct.
NCGC Assay Protocol Summary: Confirmatory Screening. Freshly thawed HeLa EGFP-705 cells were seeded in 5 ul of optimem media (Invitrogen) containing 2 % fetal calf serum (Hyclone) and 1x penicillin/streptomycin (Invitrogen) at a concentration of 500 cells per well in 1536-well plates. Cells were incubated overnight at 37C in 5% CO2. The next day, cells were treated with DMSO, 500 nM antisense ISV2 654 PNA control oligo, or library compound and allowed to grow at 37C in 5% CO2 for 2 days. The PNA oligo blocked the mutation site in the intron and allowed proper (wild type) splicing to occur, resulting in full length EGFP expression and also allowed for optimization of the assay parameters. Plates were read in the Acumen Explorer (TTP Labtech) using 488 nm laser excitation and 500-520 nm emission PMT filter in a 1 x 8 uM capture mode. Fluorescnet objects ranging in size from 5 to 250 uM were measured and the total peak GFP intensity for each well was used for data analysis. Keywords: Thalassemia, beta-thalassemia, beta-globin, EGFP, ISV2 654, ISV2 705, SSO, PNA, antisense, splicing, MLSMR, MLSCN, NIH Roadmap, qHTS, NCGC

Structure (SMILES)	activation	outcome
CCC(C(=O)O)C1CCC(C)C(C(C)C(O)C(C)C(=O)C(CC)C2OC3(C=CC(O)[C@@]4(CC[C@](C)(C5CC[C@@](O)(CC)C(C)O5)O4)O3)C(C)CC2C)O1 (stereo not given in full)	-0.502%	–
Cc1cc(O)c2c(c1)C(=O)c1cccc(O)c1C2=O	1.49% [at 38.3 µM]	–
COc1ccc(C(C)=O)c(O)c1	-2.3%	–
CC(Cc1ccc(O)c(O)c1)(NN)C(=O)O (stereo not given)	-0.0854% [at 38.3 µM]	–
C[C@@]12C(=O)OC(=O)[C@@]1(C)C1CCC2O1	-0.595% [at 38.3 µM]	–
OCC(O)C(O)C(O)CO (stereo not given)	–	inactive
Oc1cc2c(cc1O)C1c3ccc(O)c(O)c3OCC1(O)C2 (stereo not given)	2.03%	–
c1coc(CNc2ncnc3nc[nH]c23)c1	3.18%	–
Cc1ccc(O)c(C(CCN(C(C)C)C(C)C)c2ccccc2)c1 (stereo not given)	0.377% [at 38.3 µM]	–
CCCCCCCCCCCC(CC1OC(=O)C1CCCCCC)OC(=O)C(CC(C)C)NC=O (stereo not given)	1.24%	–
